In PubChem BioAssay (NCI):
About 79,000 compounds went through this panel and 15% of them were active in at least one assay; those are over-represented in the sample as a whole. The source made the active and inactive calls. Rule as the data show it: active = growth inhibition above about 70%; inactive = the rest.

Experiments:
[1] = NCI Yeast Anticancer Drug Screen. Data for the wt1 strain (AID 149);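 also: 0% = growth of vehicle-treated wt1 cultures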; settings: S. cerevisiae wt1 strain (SPY 50644) growth inhibition, stronger effect = higher value
Outline: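 Yeast wt1 strain exposed to compounds; growth inhibition measured relative to vehicle-treated controls.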

[2] = NCI Yeast Anticancer Drug Screen. Data for the rad50EPP+ strain (AID 151);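 also: 0% = growth of vehicle-treated control cultures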; settings: S. cerevisiae rad50 mutant strain, stronger effect = higher value
Outline: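 Genetically defined yeast (rad50EPP+, DNA damage repair alteration) is grown with compound, and inhibition of growth is expressed relative to vehicle-treated controls.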

[3] = NCI Yeast Anticancer Drug Screen. Data for the rad50 strain (AID 155);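 also: 0% = growth of vehicle-only cultures of the same strain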; settings: S. cerevisiae rad50 strain growth inhibition, stronger effect = higher value
Outline: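 Yeast carrying a defined DNA repair defect were exposed to test compounds, and growth was compared with vehicle-treated controls to give percent inhibition.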

[4] = NCI Yeast Anticancer Drug Screen. Data for the mec2-1 strain (AID 157); settings: S. cerevisiae mec2-1 strain, stronger effect = higher value
Outline: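 Each compound was tested on mec2-1 yeast, a strain altered in DNA damage repair or cell cycle control. Growth inhibition is reported relative to vehicle.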

[5] = NCI Yeast Anticancer Drug Screen. Data for the rad14 strain (AID 159);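 also: 0% = growth of vehicle-treated control cultures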; settings: S. cerevisiae rad14 strain growth inhibition, stronger effect = higher value
Outline: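 Yeast cells carrying a defined DNA-repair defect were exposed to compounds, and growth inhibition was calculated relative to vehicle-treated control cultures.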

[6] = NCI Yeast Anticancer Drug Screen. Data for the sgs1 mgt1 strain (AID 161);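 also: 0% = growth of cultures given vehicle only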; settings: S. cerevisiae sgs1 mgt1 strain, stronger effect = higher value
Outline: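 Genetically altered yeast, compound exposure, growth inhibition relative to vehicle.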

[7] = NCI Yeast Anticancer Drug Screen. Data for the CLN2oe strain (AID 163);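 also: 0% = growth of vehicle-only control cultures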; settings: S. cerevisiae CLN2oe strain, stronger effect = higher value
Outline: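 First, the altered yeast strain was treated with each compound; second, its growth was measured; finally, inhibition was derived by comparison with vehicle controls.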

[8] = NCI Yeast Anticancer Drug Screen. Data for the cln2 rad14 strain (AID 165);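 also: 0% = growth equal to vehicle treated cultures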; settings: S. cerevisiae cln2 rad14 strain, stronger effect = higher value
Outline: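 Test compounds were added to cln2 rad14 yeast cultures; inhibition of growth was then determined by comparison with vehicle treatment.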

[9] = NCI Yeast Anticancer Drug Screen. Data for the bub3 strain (AID 167); settings: S. cerevisiae bub3 mutant strain, stronger effect = higher value
Outline: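 Compounds were applied to a genetically altered yeast strain carrying a cell-cycle control defect. Growth inhibition was scored against vehicle-treated controls.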

[10] = NCI Yeast Anticancer Drug Screen. Data for the wt2 strain (AID 169);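 also: 0% = growth of vehicle-treated yeast cultures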; settings: S. cerevisiae wt2 strain growth inhibition, stronger effect = higher value
Outline: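 The panel's yeast strains carry defined changes in DNA repair or cell cycle genes. Each strain is grown with compound, and growth loss is scored relative to vehicle.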

[11] = NCI Yeast Anticancer Drug Screen. Data for the mlh1 strain (AID 171);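 also: 0% = growth of vehicle-treated control cultures of the same strain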; settings: S. cerevisiae mlh1 strain growth inhibition, stronger effect = higher value
Outline: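 Inhibition values reflect reduced yeast growth in the presence of compound, referenced to vehicle controls, using a strain chosen for its alteration in DNA repair or cell cycle control.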

[12] = NCI Yeast Anticancer Drug Screen. Data for the sgs1 strain (AID 173);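 also: 0% = growth of vehicle-only control cultures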; settings: S. cerevisiae sgs1 mutant, stronger effect = higher value
Outline: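 Vehicle-treated cultures served as reference for growth inhibition of a yeast strain altered in DNA damage repair or cell cycle control after compound exposure.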

[13] = NCI Yeast Anticancer Drug Screen. Data for the mlh1 rad18 strain (AID 175); settings: S. cerevisiae mlh1 rad18 strain growth inhibition, stronger effect = higher value
Outline: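 Inhibition values reflect reduced growth of mutant yeast versus vehicle-treated controls following compound exposure; the mutations affect DNA damage repair.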

[14] = NCI Yeast Anticancer Drug Screen. Data for the rad18 strain (AID 177); settings: S. cerevisiae rad18 mutant growth inhibition, stronger effect = higher value
Outline: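 Steps: expose repair-mutant yeast to compound; measure growth; express as inhibition relative to vehicle control.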

[15] = at 5.0 µM (retest, dose inferred, filed as 0.5)
[16] = at 50.0 µM (retest, dose inferred, filed as 5.0)

Measured: growth inhibition

c1ccc(N/N=C2\CC(c3ccccc3)Oc3ccccc32)cc1 (stereo unspecified)
active: [3]; at 50.0 µM 71.2% | [5]; at 100.0 µM 72% | [6]; at 50.0 µM 74% | [13]; at 50.0 µM 72.5%
inactive: [1]; at 1.2 µM -1% | [1]; at 3.7 µM 0% | [1]; at 11.0 µM -3% | [1]; at 33.0 µM -2% | [1]; at 100.0 µM -2% | [2]; at 1.2 µM 19% | [2]; at 3.7 µM 33% | [2]; at 11.0 µM 47% | [2]; at 33.0 µM 64% | [2]; at 100.0 µM 50% | [3]; at 1.2 µM 4% | [3]; at 3.7 µM 11% | [3]; [15] 5% | [3]; at 11.0 µM 1% | [3]; at 33.0 µM 32% | [3]; [16] 8% | [3]; at 100.0 µM 28% | [4]; at 1.2 µM 1% | [4]; at 3.7 µM 4% | [4]; [15] -2% | [4]; at 11.0 µM 9% | [4]; at 33.0 µM 14% | [4]; [16] 23% | [4]; at 50.0 µM 31.4% | [4]; at 100.0 µM 13% | [5]; at 1.2 µM 0% | [5]; at 3.7 µM 4% | [5]; at 11.0 µM 10% | [5]; at 33.0 µM 52% | [6]; [15] -5% | [6]; [16] 26% | [7]; at 1.2 µM 0% | [7]; at 3.7 µM 1% | [7]; at 11.0 µM 1% | [7]; at 33.0 µM 12% | [7]; at 100.0 µM 17% | [8]; [15] -5% | [8]; [16] 4% | [8]; at 50.0 µM 30.6% | [9]; at 1.2 µM 1% | [9]; at 3.7 µM 4% | [9]; [15] -24% | [9]; at 11.0 µM 15% | [9]; at 33.0 µM 39% | [9]; [16] 27% | [9]; at 50.0 µM 53% | [9]; at 100.0 µM 39% | [10]; at 1.2 µM 0% | [10]; at 3.7 µM -4% | [10]; at 11.0 µM 5% | [10]; at 33.0 µM 21% | [10]; at 100.0 µM 29% | [11]; at 1.2 µM 1% | [11]; at 3.7 µM 0% | [11]; at 11.0 µM 4% | [11]; at 33.0 µM 6% | [11]; at 100.0 µM 3% | [12]; at 1.2 µM -1% | [12]; at 3.7 µM 0% | [12]; at 11.0 µM 5% | [12]; at 33.0 µM 18% | [12]; at 100.0 µM 24% | [13]; [15] -26% | [13]; [16] 50% | [14]; at 1.2 µM 6% | [14]; at 3.7 µM 14% | [14]; at 11.0 µM 20% | [14]; at 33.0 µM 33% | [14]; at 100.0 µM 49%

Nc1c([N+](=O)[O-])cc2c3c(cccc13)CC2
inactive: [1]; at 1.2 µM 6% | [1]; at 3.7 µM 12% | [1]; at 11.0 µM 24% | [1]; at 33.0 µM 25% | [1]; at 100.0 µM 24% | [2]; at 1.2 µM 10% | [2]; at 3.7 µM 32% | [2]; at 11.0 µM 63% | [3]; at 1.2 µM 28% | [3]; at 3.7 µM 67% | [3]; [15] 3% | [4]; at 1.2 µM 4% | [4]; at 3.7 µM 14% | [4]; [15] 2% | [4]; at 11.0 µM 13% | [4]; at 33.0 µM 25% | [4]; [16] 29% | [4]; at 50.0 µM 27.9% | [4]; at 100.0 µM 29% | [5]; at 1.2 µM 11% | [5]; at 3.7 µM 14% | [5]; at 11.0 µM 30% | [5]; at 33.0 µM 39% | [5]; at 100.0 µM 54% | [6]; [15] 16% | [6]; [16] 54% | [6]; at 50.0 µM 52.5% | [7]; at 1.2 µM 8% | [7]; at 3.7 µM 14% | [7]; at 11.0 µM 17% | [7]; at 33.0 µM 20% | [7]; at 100.0 µM 26% | [8]; [15] -16% | [8]; [16] 20% | [8]; at 50.0 µM 21.5% | [9]; at 1.2 µM -4% | [9]; at 3.7 µM 0% | [9]; [15] -20% | [9]; at 11.0 µM 14% | [9]; at 33.0 µM 10% | [9]; [16] 17% | [9]; at 50.0 µM 21.4% | [9]; at 100.0 µM 11% | [10]; at 1.2 µM 3% | [10]; at 3.7 µM 10% | [10]; at 11.0 µM 18% | [10]; at 33.0 µM 25% | [10]; at 100.0 µM 55% | [12]; at 1.2 µM 8% | [12]; at 3.7 µM 20% | [12]; at 11.0 µM 33% | [12]; at 33.0 µM 45% | [12]; at 100.0 µM 65% | [13]; [15] 12% | [13]; [16] 65% | [14]; at 1.2 µM 24%
active: [2]; at 33.0 µM 74% | [2]; at 100.0 µM 71% | [3]; at 11.0 µM 79% | [3]; at 33.0 µM 77% | [3]; [16] 81% | [3]; at 50.0 µM 87.2% | [3]; at 100.0 µM 83% | [13]; at 50.0 µM 77.9% | [14]; at 3.7 µM 71% | [14]; at 11.0 µM 86% | [14]; at 33.0 µM 83% | [14]; at 100.0 µM 86%

CNc1ccc2[nH]c3ccccc3c2c1
inactive: [1]; at 1.2 µM 0% | [1]; at 3.7 µM 0% | [1]; at 11.0 µM 1% | [1]; at 33.0 µM -4% | [1]; at 100.0 µM 28% | [2]; at 1.2 µM 1% | [2]; at 3.7 µM -2% | [2]; at 11.0 µM -4% | [2]; at 33.0 µM 26% | [2]; at 100.0 µM 65% | [3]; at 1.2 µM -1% | [3]; at 3.7 µM -2% | [3]; [15] 7% | [3]; at 11.0 µM -2% | [3]; at 33.0 µM 1% | [3]; [16] 25% | [3]; at 100.0 µM 58% | [4]; at 1.2 µM -1% | [4]; at 3.7 µM 1% | [4]; [15] -1% | [4]; at 11.0 µM 0% | [4]; at 33.0 µM 1% | [4]; [16] -5% | [4]; at 50.0 µM 62.9% | [4]; at 100.0 µM 59% | [5]; at 1.2 µM -3% | [5]; at 3.7 µM -5% | [5]; at 11.0 µM -3% | [5]; at 33.0 µM 4% | [6]; [15] -11% | [6]; [16] 13% | [7]; at 1.2 µM -6% | [7]; at 3.7 µM -7% | [7]; at 11.0 µM 0% | [7]; at 33.0 µM -5% | [7]; at 100.0 µM 52% | [9]; at 1.2 µM -4% | [9]; at 3.7 µM -7% | [9]; [15] -11% | [9]; at 11.0 µM -8% | [9]; at 33.0 µM -10% | [9]; [16] -4% | [9]; at 50.0 µM 66.6% | [9]; at 100.0 µM 54% | [10]; at 1.2 µM -1% | [10]; at 3.7 µM -1% | [10]; at 11.0 µM 3% | [10]; at 33.0 µM 5% | [10]; at 100.0 µM 59% | [11]; at 1.2 µM 3% | [11]; at 3.7 µM 1% | [11]; at 11.0 µM 0% | [11]; at 33.0 µM 1% | [11]; at 100.0 µM 65% | [12]; at 1.2 µM 0% | [12]; at 3.7 µM 4% | [12]; at 11.0 µM 3% | [12]; at 33.0 µM 11% | [13]; [15] -20% | [14]; at 1.2 µM 2% | [14]; at 3.7 µM 0% | [14]; at 11.0 µM -11% | [14]; at 33.0 µM 18%
active: [3]; at 50.0 µM 90% | [5]; at 100.0 µM 80% | [6]; at 50.0 µM 80.9% | [12]; at 100.0 µM 83% | [13]; [16] 77% | [13]; at 50.0 µM 82.7% | [14]; at 100.0 µM 85%
